# Hits are enriched below; roughly 6.2% of the tested compounds scored in any of these assays.
# GRIN3A LBD mod = modulators (binders) of human NR3A ligand-binding domain; NR3A LBD differential scanning fluorimetry, Tm shift; 0% = protein alone, 100% = glycine-bound protein; Tm shift relative to glycine control, % at 25 µM; 340,000 compounds, 2.5% hits; AID 1259313;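 active = melting temperature shift of at least 10% of the positive control shift, at one fixed dose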
# AI-2 QS mod = modulators of Vibrio harveyi AI-2 quorum sensing system; 300,000 compounds, 0.4% hits; activity change, % at 7.5 µM; AID 2094; Vibrio harveyi JMH597 AI-2 luminescence/OD600 ratio, 9 h; active compounds read low; strain lacks LuxN and CqsS sensors; 0 = neutral-control median; in the data active = activity change below about -75%, passing the limit was not always enough;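 note: luminescence divided by OD600 gain over 9 h not by final OD600 alone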
# H9c2 protect = myocardial damage modulation in H9c2 cells; H9c2 cardiomyocytes, H2O2 injury protection, ATPLite, 2 h; protection from H2O2 cell death, % at 20 µM; 360,000 compounds, 0.63% hits;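 active = compounds giving at least 50% protection of heart cells from peroxide-induced death in the single-dose screen, raw or plate-pattern-corrected value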;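 note: 0% = DMSO wells with peroxide and 100% = DMSO wells without peroxide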
# NTR1 ag = activates human neurotensin receptor 1; P30989; NTR1-U2OS beta-arrestin-GFP spot imaging, agonist mode; activation, % at 20 µM; 330,000 compounds, 0.17% hits;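 active = activation at or above 40% of the spot to cytoplasm intensity ratio, with at least 20 cells analyzed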;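 note: 0% = DMSO without peptide and 100% = 100 nM NTR1 peptide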
# Target sequence (P30989 whole entry, looked up): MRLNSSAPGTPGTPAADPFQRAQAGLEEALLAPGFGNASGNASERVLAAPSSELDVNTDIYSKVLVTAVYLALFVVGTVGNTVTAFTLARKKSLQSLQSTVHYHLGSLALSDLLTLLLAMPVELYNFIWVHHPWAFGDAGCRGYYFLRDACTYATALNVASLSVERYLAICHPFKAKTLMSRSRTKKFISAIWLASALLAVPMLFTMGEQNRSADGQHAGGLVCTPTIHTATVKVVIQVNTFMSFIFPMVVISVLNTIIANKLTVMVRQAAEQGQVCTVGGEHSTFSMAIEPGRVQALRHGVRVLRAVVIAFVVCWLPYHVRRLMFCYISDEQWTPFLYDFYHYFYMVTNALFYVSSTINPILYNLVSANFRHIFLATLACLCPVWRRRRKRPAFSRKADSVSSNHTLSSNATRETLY
# SUMO Mot1 rescue = inhibitors of SUMOylation pathway: yeast Mot1-301 growth rescue; S. cerevisiae Mot1-301 growth rescue, ATP luminescence, 38.5C; percent above DMSO median, 100 means doubled; 320,000 compounds, 1% hits; growth rescue, % at 18.8 µM; AID 2716;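 active = every valid replicate shows activation above 250% relative to neutral control wells; inactive = the rest, any valid replicate at or below 250%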;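 note: OY570 slx delta 5 strain wells were the positive control but not used for scaling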
# AHR act = activators of human aryl hydrocarbon receptor; P35869; activation, % at 5 µM; 320,000 compounds, 2.5% hits; AHR-responsive luciferase reporter cells, luminescence; in the data active = activation above about 47%;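 note: 0% = vehicle wells and 100% = reference agonist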
# Numbers without * were called inactive; . = no result given.
SMILES,GRIN3A LBD mod,AI-2 QS mod,H9c2 protect,NTR1 ag,SUMO Mot1 rescue,AHR act
COC(=O)c1ccc(/C=N/Nc2nc3ccccc3[nH]2)cc1,-5,27,0,0,96,48*
N#Cc1nc(-c2ccc(OCc3ccc(Cl)cc3)cc2)oc1N1CCC(C(N)=O)CC1,28*,21,-9,3,9,1
Cc1ccc(N=Cc2cc(Br)cc(Cl)c2O)cc1,1,53,76*,1,77,3
Cc1cccc(CSc2ccc3nnc(-c4cccnc4)n3n2)c1,-2,18,-8,1,9,37
O=C(Nc1cccnc1)c1ccc(Cl)c(Cl)c1,-1,.,-3,-1,10,20
CC(C)=NOCC(=O)Nn1c(COc2c(C)cccc2C)nc2ccccc2c1=O,-1,15,10,-1,-4,5
CCn1c(O)c(/C=C2\C=Nc3ccccc32)sc1=O,-13,1,-8,-1,3,76*
CC(Oc1ccccc1)C(=O)N=Nc1c(O)[nH]c2ccc([N+](=O)[O-])cc12 (stereo not drawn),-3,11,4,9,2,63*
C/C(=N\NC(=S)Nc1c(C)cccc1C)c1cc2ccccc2o1,3,15,-6,2,322*,20
COc1cc(C(=O)NCC(=O)N/N=C/c2ccc(-c3cccc([N+](=O)[O-])c3)o2)cc(OC)c1OC,-1,12,66*,0,-14,1
O=C(CC1SC(=O)N(c2ccccc2)C1=O)Nc1ccc(Br)cc1 (stereo not drawn),30*,8,4,1,97,0
Nc1ccc2c(c1)Cc1cc(Cl)c(Cl)cc1-2,15*,.,-12,.,.,.
Cc1nc2ccc(NC(=O)CCS(=O)(=O)c3ccc(Cl)cc3)cc2s1,-10,26,-17,0,-15,3
O=C(CN(C(=O)CCC(=O)Nc1nccs1)c1cccc(F)c1)NCCc1ccccc1,-2,16,-5,2,0,2
COc1ccccc1C1CC(c2cccc(NS(C)(=O)=O)c2)=NN1S(=O)(=O)c1ccccc1 (stereo not drawn),-2,13,0,0,27,1
Cc1ccc(NC(=O)Nc2cccc([N+](=O)[O-])c2)cc1F,34*,-6,-27,21,-9,11
CC(OC(=O)c1cc2c(ccc3ccccc32)oc1=O)c1nc2ccccc2s1 (stereo not drawn),-1,26,69*,10,21,9
COc1ccc(OCC(=O)N2CCc3ccccc32)c([N+](=O)[O-])c1,.,.,-6,.,.,.
Cc1ccc(CC(=O)NCCN2CCOCC2)cc1,-3,21,2,-1,5,2
COC(=O)/C=C/C(=O)N1CCN(c2ccccc2C)CC1,1,9,3,0,439*,0
OCc1cc(Br)ccc1OCc1nc2ccccc2s1,-5,-6,-12,2,8,48*
O=C(CC1Sc2ncnn2C1=O)Nc1ccc(Cl)cc1 (stereo not drawn),-3,36,.,3,1,-1
CCCn1cnc2c(SCc3ccccc3Cl)nc(N)nc21,2,.,-5,.,.,.
COc1ccc(C2CC(c3cc(Br)ccc3F)n3nnnc3N2)cc1 (stereo not drawn),1,-8,-6,5,35,1
CC(C)Cc1ccc(-c2cc3nc(NCCc4ccc(S(N)(=O)=O)cc4)ccn3n2)cc1,.,.,-17,.,.,.
SMILES,GRIN3A LBD mod,AI-2 QS mod,H9c2 protect,NTR1 ag,SUMO Mot1 rescue,AHR act
COc1ccc(NC(=O)Nc2nc3c(s2)CCCC3)cc1,22*,4,-10,4,12,4
CCOc1cc(/C=C/c2ccc3cccc([N+](=O)[O-])c3n2)cc(Cl)c1O,6,17,-6,5,6,7
COc1ccc(C)cc1S(=O)(=O)N1CCC2(CC1)OCCN2S(=O)(=O)c1cccs1,16*,27,-3,3,2,4
CCn1c(=S)sc2c(=O)n(CC(=O)Nc3ccccc3)c(C)nc21,-3,13,1,4,-2,-3
C#CC(=O)CC1(CN(Cc2ccccc2)C(=O)OC(C)(C)C)CCCCC1,3,.,-19,.,.,.
CCCCn1c(N)c(N(CCC(C)C)C(=O)C2CC(=O)N(CCc3ccc(OC)c(OC)c3)C2)c(=O)[nH]c1=O (stereo not drawn),1,33,-3,1,-6,0
O=C(Nc1nc(-c2ccc(Cl)s2)cs1)c1cccs1,17*,-2,-19,9,37,71*
Cc1cc(C)c2c3c(sc2n1)C1(CCSCC1)C(C#N)=C(N)O3,16*,6,-8,27,-1,21
O=C1[C@H](Cc2ccccc2)NCCCC[C@H](c2ccc(Cl)cc2)N1Cc1ccccc1,10*,.,-9,.,.,.
C/C(=N\NC(=O)c1ccc(Br)cc1)C1C(=O)c2ccccc2C1=O,14*,7,-16,3,-1,9
Cc1ccc(C2CC2C(=O)NNC(=S)Nc2cccc(Cl)c2)cc1 (stereo not drawn),11*,33,-14,2,29,3
O=C(CSc1nc2[nH]ncc2c(=O)[nH]1)Nc1ccccc1F,14*,5,1,0,5,2
CCCc1cc(=O)oc2cc(C)cc(OCC(=O)NCC(O)c3ccccc3)c12 (stereo not drawn),0,19,7,1,-3,7
Nc1[nH]n(-c2ccccc2)c(=O)c1N=Nc1ccc2c(c1)OCO2,11*,18,-5,2,0,121*
CC(=O)Nc1ccc2c(c1)N(S(=O)(=O)c1cccs1)CCC2,1,25,2,1,26,-3
O=S(=O)(Cc1ccccc1)N1CCNCC1,-1,24,6,1,-1,-1
CCOc1ccc(/C=C/C(=O)c2cc(Br)ccc(=O)c2O)cc1,-18,.,53*,.,-19,7
O=C1CN(S(=O)(=O)c2cccc(C(=O)O)c2)c2ccccc2N1,-1,8,7,1,3,14
COc1cc(C2=NOC(C(=O)NCc3ccco3)C2)cc(OC)c1OC (stereo not drawn),0,8,-1,3,-5,3
C[C@H](CO)NC(=O)c1nc[nH]c1C(=O)N[C@@H](C)c1ccccc1,.,.,13,.,.,.
CCN(CC)S(=O)(=O)c1ccc(N2CCCC2)c(C(=O)OCC(=O)N2CCCC2)c1,-1,21,-1,0,4,2

# Bioassay records: PubChem, several laboratories
